Inconclusive results are not listed. Calls of active or inactive are those of the source. Unless noted, the call rests on the fitted dose curve; in most records, active means well fitted curve in the direction sought with a large enough effect in the repeat runs; inconclusive means weak or mixed curves; inactive means no such curve, though single readings can be large; an effect the other way counts as inactive or inconclusive.

The nature of experiment [1]: qHTS assay to identify small molecule antagonists of the thyroid receptor (TR) signaling pathway - cell viability counter screen (AID 743064). Further: nearly all actives have a fitted effect of over 50% in size. Further: potency means the concentration at half of the fitted maximal effect. In short, it runs like this:
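Rat GH3 pituitary tumor cells stably expressing two TR response elements driving luciferase were plated, rested 4 h, then dosed with library compounds and T3 (1 nM final). After 23.5 h at 37 °C, CellTiter-Fluor was added for 30 min and fluorescence recorded.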
(In general: qHTS replaces the single test concentration by a dilution series.)

Experiment [2] relates to thyroid hormone receptor (rat, GH3 cells). Description: qHTS assay to identify small molecule agonists of the thyroid receptor (TR) signaling pathway (AID 743066; calls by dose curve).
Experiment [3] in a line: qHTS assay to identify small molecule antagonists of the estrogen receptor alpha (ER-alpha) signaling pathway - cell viability counter screen (AID 743074; calls by dose curve; further: nearly all actives have a fitted effect of over 45% in size).
Experiment [4] deals with Estrogen receptor (Homo sapiens) (UniProt P03372). Description: qHTS assay to identify small molecule agonists of the estrogen receptor alpha (ER-alpha) signaling pathway (AID 743075; calls by dose curve).
Chain of Estrogen receptor (Homo sapiens) (P03372 whole entry, looked up): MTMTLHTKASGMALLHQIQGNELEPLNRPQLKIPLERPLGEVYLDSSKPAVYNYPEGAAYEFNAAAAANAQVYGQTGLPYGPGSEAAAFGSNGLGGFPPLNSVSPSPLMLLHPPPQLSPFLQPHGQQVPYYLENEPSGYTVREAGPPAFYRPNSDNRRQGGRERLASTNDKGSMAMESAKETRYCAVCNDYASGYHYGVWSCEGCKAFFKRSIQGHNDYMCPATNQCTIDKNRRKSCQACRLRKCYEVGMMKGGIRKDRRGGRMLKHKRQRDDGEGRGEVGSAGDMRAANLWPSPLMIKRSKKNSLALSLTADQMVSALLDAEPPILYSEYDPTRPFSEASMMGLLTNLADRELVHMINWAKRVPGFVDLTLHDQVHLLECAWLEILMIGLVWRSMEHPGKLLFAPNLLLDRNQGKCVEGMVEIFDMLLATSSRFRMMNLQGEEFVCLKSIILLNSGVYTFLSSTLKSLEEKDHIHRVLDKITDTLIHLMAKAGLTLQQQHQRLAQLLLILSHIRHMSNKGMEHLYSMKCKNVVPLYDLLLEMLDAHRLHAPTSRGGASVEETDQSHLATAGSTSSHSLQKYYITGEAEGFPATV
The target is the same in experiment [5]. Briefly: qHTS assay to identify small molecule agonists of the estrogen receptor alpha (ER-alpha) signaling pathway using the BG1 cell line (AID 743079). Further: nearly all actives have a fitted effect of over 20% in size.
Experiment [6] can be described thus: qHTS assay to identify small molecule antagonists of the estrogen receptor alpha (ER-alpha) signaling pathway using the BG1 cell line (AID 743080; calls by dose curve;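 further: BG1 cells stimulated with 17beta-estradiol alongside compound; series mostly up to about 70 µM; nearly all actives have a fitted effect of over 25% in size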). Put shortly:
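Endogenous full-length ER-alpha in BG1-Luc-4E2 cells drives a stably integrated 4×ERE luciferase gene; compounds were tested against 17beta-estradiol over 21.5 h, with luminescence and multiplexed viability fluorescence recorded.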

Experiment [7] is described as follows: qHTS assay to identify small molecule antagonists of the estrogen receptor alpha (ER-alpha) signaling pathway using the BG1 cell line - cell viability counter screen (AID 743081).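 Further: compound given together with 17beta-estradiol as the ER stimulus; series mostly up to about 70 µM; nearly all actives have a fitted effect of over 45% in size.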
Experiment [8] deals with Aromatase (Homo sapiens) (UniProt P11511). Briefly: qHTS assay to identify aromatase inhibitors (AID 743083). Further: nearly all actives have a fitted effect of over 55% in size. Further: potency means the concentration at half of the fitted maximal effect.
Chain of Aromatase (Homo sapiens) (P11511 whole entry, looked up): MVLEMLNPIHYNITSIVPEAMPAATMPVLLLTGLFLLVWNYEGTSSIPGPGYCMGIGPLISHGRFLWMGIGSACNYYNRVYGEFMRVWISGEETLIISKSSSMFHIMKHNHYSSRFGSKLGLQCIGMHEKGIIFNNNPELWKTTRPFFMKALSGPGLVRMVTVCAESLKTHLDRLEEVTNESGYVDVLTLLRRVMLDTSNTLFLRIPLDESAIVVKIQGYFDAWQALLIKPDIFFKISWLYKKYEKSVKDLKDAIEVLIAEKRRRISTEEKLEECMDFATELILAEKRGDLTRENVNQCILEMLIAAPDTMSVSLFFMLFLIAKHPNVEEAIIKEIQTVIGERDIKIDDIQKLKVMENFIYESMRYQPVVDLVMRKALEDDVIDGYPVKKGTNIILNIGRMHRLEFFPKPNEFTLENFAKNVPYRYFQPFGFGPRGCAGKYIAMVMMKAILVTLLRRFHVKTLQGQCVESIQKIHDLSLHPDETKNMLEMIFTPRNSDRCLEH
The nature of experiment [9]: qHTS assay to identify aromatase inhibitors - cell viability counter screen (AID 743084).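 Further: cells stimulated with testosterone during compound exposure; nearly all actives have a fitted effect of over 55% in size.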 Further: potency means the concentration at half of the fitted maximal effect.
Experiment [10] is described as follows: qHTS assay to identify small molecule that activate the aryl hydrocarbon receptor (AhR) signaling pathway - cell viability counter screen (AID 743086).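 Further: HepG2 liver cells carrying the AhR DRE luciferase reporter; series mostly up to about 70 µM; nearly all actives have a fitted effect of over 45% in size.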 Put shortly: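 HepG2-AhR-luc (HG2L7.5c1) cells, 4000/well, were preincubated 5 h at 37C, exposed to compound in qHTS format for 24 hr at 37C, then given CellTiter-Fluor for 30 min; viability was read as fluorescence in the reporter wells.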

The nature of experiment [11]: qHTS assay for small molecule agonists of the antioxidant response element (ARE) signaling pathway (AID 743202; active means well fitted activation curve with a large enough effect in the signal ratio in the repeat runs, not every such curve was filed as active; the % refers to the signal ratio; further: potency means the concentration at half of the fitted maximal effect). In short, it runs like this: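 Read-out: LiveBLAzer B/G FRET substrate fluorescence after 2 h at room temperature, following 16 h compound treatment at 37 C of HepG2 cells carrying an ARE-driven beta-lactamase reporter.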
A short description of experiment [12]: qHTS assay for small molecule agonists of the antioxidant response element (ARE) signaling pathway - cell viability counter screen (AID 743203; calls by dose curve; further: nearly all actives have a fitted effect of over 55% in size). In short, it runs like this:
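ARE-bla HepG2 cells were plated, rested 5 h at 37C/5% CO2, then exposed to compounds in DMSO for 16 h. Viability was read as CellTiter-Glo luminescence after 30 min at room temperature, in the same wells as the ARE screen.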

Experiment [13] is described as follows: qHTS assay for small molecule activators of the heat shock response signaling pathway - cell viability counter screen (AID 743209). Further: nearly all actives have a fitted effect of over 50% in size. Further: potency means the concentration at half of the fitted maximal effect. Put shortly:
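HSE-bla HeLa cells plated overnight, then exposed to Tox21 compounds (23 nL in DMSO) for 5 h at 37 C. After the bla reporter read, CellTiter-Glo was added in the same wells and luminescence read after 30 min at room temperature.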

Experiment [14] in a line: qHTS assay for small molecule activators of the heat shock response signaling pathway (AID 743210; active means well fitted activation curve with a large enough effect in the signal ratio in the repeat runs, with a control signal flat, not every such curve was filed as active; the % refers to the signal ratio; further: series mostly up to about 63 µM). Put shortly: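 HSE-bla HeLa cells (beta-lactamase reporter under heat shock response elements) were exposed to compounds for 5 h at 37 C, then loaded with LiveBLAzer B/G FRET substrate for 2.5 h at room temperature before fluorescence reading.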
Experiment [15] addresses Aryl hydrocarbon receptor (Homo sapiens) (UniProt P35869). Briefly: qHTS assay to identify small molecule that activate the aryl hydrocarbon receptor (AhR) signaling pathway (AID 743085).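 Further: HG2L7.5c1 human HepG2 liver cells with stably integrated DRE-driven firefly reporter; series mostly up to about 70 µM; nearly all actives have a fitted effect of over 15% in size.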 In short, it runs like this: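 Compounds were tested in HepG2 hepatocellular carcinoma cells harbouring a stably integrated luciferase gene under control of 20 DREs. Increased reporter signal after 24 h treatment at 37C was taken as AhR activation.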

Experiment [16] can be described thus: qHTS assay to identify small molecule antagonists of the peroxisome proliferator-activated receptor gamma (PPARg) signaling pathway - cell viability counter screen (AID 743194). Further: nearly all actives have a fitted effect of over 55% in size. Further: potency means the concentration at half of the fitted maximal effect. In short, it runs like this:
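PPARg-UAS-bla HEK293H cells were plated, rested 5 h at 37 C, then treated with compounds plus rosiglitazone (50 nM final) for 17 h at 37 C; viability was then read by CellTiter-Glo luminescence after 30 min at room temperature.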

In experiment [17] the target is Peroxisome proliferator-activated receptor gamma (Homo sapiens) (UniProt P37231). Description: qHTS assay to identify small molecule agonists of the peroxisome proliferator-activated receptor gamma (PPARg) signaling pathway (AID 743094; active means well fitted activation curve with a large enough effect in the signal ratio in the repeat runs, not every such curve was filed as active; the % refers to the signal ratio). In short, it runs like this: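 GeneBLAzer PPARg UAS-bla HEK293H cells were plated, rested 5 h, then exposed to compounds for 17 h at 37C. Beta-lactamase activity was read by LiveBLAzer B/G FRET substrate fluorescence after 1 h at room temperature.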
Chain of Peroxisome proliferator-activated receptor gamma (Homo sapiens) (P37231 whole entry, looked up): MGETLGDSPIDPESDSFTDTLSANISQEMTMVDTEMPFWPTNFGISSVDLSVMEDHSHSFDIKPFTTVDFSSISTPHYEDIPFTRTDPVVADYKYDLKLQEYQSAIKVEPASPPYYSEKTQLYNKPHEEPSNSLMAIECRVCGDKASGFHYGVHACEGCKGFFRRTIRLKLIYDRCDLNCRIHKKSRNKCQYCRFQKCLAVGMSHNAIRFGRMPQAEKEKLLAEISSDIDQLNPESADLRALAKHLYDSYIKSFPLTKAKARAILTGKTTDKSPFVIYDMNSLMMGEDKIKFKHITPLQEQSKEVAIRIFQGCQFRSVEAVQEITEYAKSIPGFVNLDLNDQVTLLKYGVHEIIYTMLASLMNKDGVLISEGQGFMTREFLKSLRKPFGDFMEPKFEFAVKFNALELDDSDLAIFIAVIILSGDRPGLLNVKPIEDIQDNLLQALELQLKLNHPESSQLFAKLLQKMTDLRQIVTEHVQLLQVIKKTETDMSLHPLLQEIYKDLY

In experiment [18] the target is Estrogen receptor (Homo sapiens) (UniProt P03372). Description: qHTS assay to identify small molecule antagonists of the estrogen receptor alpha (ER-alpha) signaling pathway (AID 743069; active means well fitted curve in the direction sought with a large enough effect in the signal ratio in the repeat runs, not every such curve was filed as active; the % refers to the signal ratio). In short, it runs like this:
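HEK293 cells stably carrying an ER-alpha-UAS-bla beta-lactamase reporter were pre-cultured overnight in 2% charcoal-stripped FBS medium. Test compounds in DMSO were added together with 17beta-estradiol for 18 hr at 37C. Read-out was fluorescence after 2 hr with LiveBLAzer B/G FRET substrate at room temperature.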

Experiment [19] is described as follows: qHTS assay to identify small molecule antagonists of the thyroid receptor (TR) signaling pathway (AID 743065). In short, it runs like this: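 GH3.TRE-Luc rat pituitary cells carrying two TR response elements driving luciferase were plated for 4 h, given compound plus 1 nM T3 (final), and incubated 23.5 h at 37 C. ONE-Glo luminescence measured reporter inhibition; CellTiter-Fluor fluorescence tracked cytotoxicity.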

Experiment [20] has as its target Peroxisome proliferator-activated receptor gamma (Homo sapiens) (UniProt P37231). Briefly: qHTS assay to identify small molecule antagonists of the peroxisome proliferator-activated receptor gamma (PPARg) signaling pathway (AID 743191; calls by dose curve; further: series mostly up to about 63 µM; nearly all actives have a fitted effect of over 30% in size). In short, it runs like this:
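GeneBLAzer PPARg UAS-bla HEK293H cells carrying a UAS-driven beta-lactamase reporter were plated at 3000 cells/well, preincubated 5 h at 37C, then given compound for 17 h at 37C; LiveBLAzer B/G FRET substrate was read after 1 h at room temperature.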

Chain of Aryl hydrocarbon receptor (Homo sapiens) (P35869 whole entry, looked up): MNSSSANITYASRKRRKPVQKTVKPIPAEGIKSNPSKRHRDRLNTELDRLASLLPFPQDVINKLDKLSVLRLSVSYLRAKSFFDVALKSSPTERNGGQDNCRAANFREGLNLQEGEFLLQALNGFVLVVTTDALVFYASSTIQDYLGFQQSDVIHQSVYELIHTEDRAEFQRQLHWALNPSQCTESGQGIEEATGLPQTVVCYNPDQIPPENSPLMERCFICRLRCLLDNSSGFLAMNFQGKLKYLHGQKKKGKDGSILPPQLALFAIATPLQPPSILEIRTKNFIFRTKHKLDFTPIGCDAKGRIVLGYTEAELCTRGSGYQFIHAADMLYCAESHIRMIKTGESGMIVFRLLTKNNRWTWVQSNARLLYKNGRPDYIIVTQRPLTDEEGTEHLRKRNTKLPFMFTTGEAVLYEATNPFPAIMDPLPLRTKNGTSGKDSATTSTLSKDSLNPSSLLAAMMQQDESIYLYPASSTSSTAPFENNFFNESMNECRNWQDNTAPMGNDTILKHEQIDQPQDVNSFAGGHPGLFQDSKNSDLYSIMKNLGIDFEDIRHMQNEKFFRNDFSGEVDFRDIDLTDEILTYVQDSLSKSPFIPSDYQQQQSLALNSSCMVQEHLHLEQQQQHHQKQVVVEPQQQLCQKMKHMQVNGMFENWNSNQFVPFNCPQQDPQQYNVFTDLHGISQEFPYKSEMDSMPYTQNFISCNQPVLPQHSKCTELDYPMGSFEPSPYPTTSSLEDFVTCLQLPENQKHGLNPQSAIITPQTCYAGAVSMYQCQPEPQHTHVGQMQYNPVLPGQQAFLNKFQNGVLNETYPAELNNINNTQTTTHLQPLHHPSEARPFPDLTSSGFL

Regarding `O=C(O)Cc1sc(-c2ccccc2)nc1-c1ccc(Cl)cc1`, the Potency entry in experiment [1], in experiment [2], in [4], in [5], in experiment [6] and in experiment [7] was “inactive” throughout. For the same molecule, the Potency result in experiment [8], in experiment [9], in experiment [10], in experiment [11], in experiment [12] and in [13] was “inactive” in each case. The call in experiment [3] and in experiment [14] was inactive.
Regarding `CN1CCN(C2=Nc3ccccc3Sc3ccc(Cl)cc32)CC1`, the Potency in experiment [1] was 13.3 µM (active). Moreover, the result in experiment [3] and in [14] was inactive. Also, the Potency entry in experiment [7], in experiment [8], in experiment [9], in experiment [15], in experiment [10] and in [16] was “inactive” in each case. The Potency result in experiment [11], in experiment [12] and in experiment [13] was “inactive” throughout.
As to `COCCCCCCCCOCCC[Si](C)(O[Si](C)(C)C)O[Si](C)(C)C`, the Potency entry in [1], in experiment [2], in experiment [15] and in [17] was “inactive” in each case. Also, the Potency in experiment [8] is 19.3 µM (active); in [9] it was 30.6 µM (active); in [13], 38.9 µM (active).
Regarding `O=C(O)Cc1cc(I)c(Oc2ccc(O)c(I)c2)c(I)c1`, the Potency result in experiment [1], in experiment [7], in experiment [8], in [9], in experiment [15] and in experiment [10] was “inactive” each time. Also, in experiment [3], the molecule was called inactive. Further, the Potency is 24.5 µM (active) in experiment [16] and 15.4 µM (active) in experiment [11].
Consider `Cc1occc1S`, for which the Potency entry in experiment [1], in [18], in experiment [4], in [5], in experiment [6] and in experiment [7] was “inactive” throughout. In addition, the Potency result in experiment [8], in experiment [9], in experiment [10], in experiment [17], in experiment [16] and in experiment [12] was “inactive” in each case. Also, the Potency entry in [13] is “inactive”. Besides, the outcome in experiment [3] was inactive.
Take `CC[C@@H]1C[C@H](N(Cc2cc(C(F)(F)F)cc(C(F)(F)F)c2)C(C)=O)c2cc(C(F)(F)F)ccc2N1C(=O)OC(C)C`: the Potency entry in experiment [19], in experiment [2], in experiment [18], in experiment [4], in experiment [5] and in experiment [6] was “inactive” throughout. In addition, the Potency entry in [10], in [17], in experiment [20], in experiment [16], in experiment [12] and in experiment [13] was “inactive” throughout. Further, the molecule was called inactive in [3] and in [14].
Take `CC1=CCC(C(C)C)C=C1` (stereo unspecified): the Potency result in experiment [1], in experiment [18], in experiment [4], in experiment [5], in experiment [6] and in experiment [7] was “inactive” throughout. For the same molecule, the Potency result in experiment [8], in experiment [9], in experiment [10], in [17], in experiment [16] and in [12] was “inactive” each time. Besides, the Potency entry in experiment [13] was “inactive”. Moreover, the molecule was classed as inactive in [3] and in experiment [14].
Consider `CCCCCCOC(=O)CCC`, for which the Potency entry in experiment [1], in [7], in experiment [8], in experiment [9], in [10] and in [17] was “inactive” each time. In addition, the Potency result in [16], in [11] and in experiment [12] was “inactive” each time. Further, the call in [14] was inactive.
With `O=S1(=O)c2cccc3cccc(c23)N1CCCN1CCN(c2ccc(F)cc2)CC1`, the Potency result in experiment [1], in [2], in experiment [4], in [7], in experiment [8] and in experiment [10] was “inactive” in each case. Moreover, the Potency result in [17], in experiment [20], in experiment [16] and in experiment [12] was “inactive” throughout.
For `COCCO`, the Potency entry in experiment [1], in [18], in experiment [4], in [5], in [6] and in experiment [7] was “inactive” throughout. Also, the Potency entry in experiment [8], in experiment [9], in experiment [15], in experiment [10], in [17] and in experiment [11] was “inactive” throughout. The Potency result in [12] and in experiment [13] was “inactive” throughout. For the same molecule, the outcome in experiment [3] and in [14] was inactive.
